Results filed as inconclusive are left out. Unmarked numbers belong to inactive results. Calls follow the shape of the dose curve; as a rule, active = well fitted cell-killing curve with a large enough effect in the repeat runs; inconclusive = weak or mixed curves, or effect the other way; inactive = flat fitted curve, though single readings scatter.
Test: qHTS assay to identify small molecule agonists of the TGF-beta/Smad signaling pathway - cell viability counter screen (AID 1346829); also: top concentration of the series differs between compounds; nearly all actives have a fitted effect of over 45% in size
Settings: SBE-bla HEK293T viability, CellTiter-Glo luminescence, 5 h; series mostly up to 76.8 µM; activity change, negative = cytotoxicity: at the top concentration
Description: National Center for Advancing Translational Sciences [NCATS]
NIH Chemical Genomics Center [NCGC]
U.S. Environmental Protection Agency [EPA]
National Institutes of Environmental Health Sciences [NIEHS]
National Toxicology Program [NTP]
U.S. Food and Drug Administration [FDA]
Transforming growth factor beta (TGF-beta) superfamily consists of a large number of structurally related dimeric proteins that act as hormones or local mediators in regulating a wide range of biological functions. This superfamily includes TGF-betas themselves, the bone morphogenetic proteins (BMPs) and the activins. These ligands induce oligomerization of serine/threonine receptor kinases and phosphorylate the cytoplasmic signaling molecules of Smad protein family. CellSensor SBE-bla HEK 293T cell line (Life Technologies, Carlsbad, CA), responsive to TGF-beta was used to screen Tox21 10K compound library for identification of agonists/antagonists of the Smad signaling pathway. This cell line contains a beta-lactamase reporter gene under control of the Smad binding element (SBE) stably integrated into HEK 293T cells. Also cytotoxicity of the compounds was tested in parallel by measuring the cell viability using CellTiter-Glo assay system in the same wells.
Tox21 Assay Protocol Summary:
SBE-bla HEK 293T cells were dispensed at 4,000/well in 6 uL of assay medium into black wall/clear-bottom 1536-well plates using a Multidrop Combi (ThermoFisher Scientific, Waltham, MA) dispenser. After the assay plates were incubated at 37 C and 5% CO2 for an overnight, 23 nL of compounds dissolved in DMSO, positive controls or DMSO only was transferred to the assay plate by a Pintool station (Kalypsys, San Diego, CA). The assay plates were incubated at 37 C and 5% CO2 for 5 hr. One uL of LiveBLAzer B/G FRET substrate (Life Technologies) was added using a Flying Reagent Dispenser (FRD, Aurora Discovery, San Diego, CA) and the plates were incubated at room temperature for 2 hr. Fluorescence intensity (405 nm excitation, 460 nm and 530 nm emissions) was measured using an Envision plate reader (PerkinElmer, Shelton, CT). For cytotoxicity read, 4 uL of CellTiter-Glo reagent (Promega Corporation, Madison, WI) was added to each well of the assay plates using FRD. After 30min incubation at room temperature, the luminescence intensity was measured using ViewLux plate reader (PerkinElmer).
% is scaled to controls: 0 for no effect and ±100 for the full control effect.

Compound	activity change, negative = cytotoxicity
CCCOc1ccc(C(=O)OCCN(CC)CC)cc1N	-3.28% [at 35.3 µM]
CC(=O)SCC(CC(=O)c1ccc(C)cc1)C(=O)O (stereo not given)	20.9% [at 35.3 µM]
CCCCC(O)/C=C(C)/C=C/C=C/C(=O)N1CCCC1=O (stereo not given)	0.764% [at 35.3 µM]
CCc1ccc(CC)cc1	1.17%
CC(CN1CC(=O)NC(=O)C1)N1CC(=O)NC(=O)C1 (stereo not given)	1.15%
CCCCN=C(N)N=C(N)N	-17.3% [at 35.3 µM]
OCCC(F)(F)C(F)(F)C(F)(F)C(F)(F)C(F)(F)C(F)(F)F	1.94%
COC(=O)C(c1ccccc1Cl)N1CCc2sccc2C1 (stereo not given)	-10.8% [at 35.3 µM]
CC(=O)OC1CCC(C(C)(C)C)CC1 (stereo not given)	2.54%
Cc1ccc(N)nc1	4.84%
N#Cc1ccccc1C#N	-1%
N#CC1(N)CCCCC1	-21.9%
CC(C)(C)NCC(O)COc1cccc2c1CCC(=O)N2 (stereo not given)	7.32% [at 35.3 µM]
Cc1cc2c(cc1CC(=O)c1sccc1S(=O)(=O)Nc1onc(C)c1Cl)OCO2	18.5% [at 35.3 µM]
CC(=O)c1c(C)cc(C(C)(C)C)cc1C	-12.9%
Cc1ccccc1C#N	-15.3%
C[Si](C)(C)O[Si](O)(O)O	6.85%
COc1cc(NS(=O)(=O)c2ccc(N)cc2)ncn1	-12.2% [at 35.3 µM]
CCO/C=C1\N=C(c2ccccc2)OC1=O	9.19%
CC(C)(C)c1ccc(N)cc1	0.0288%

Compound	activity change, negative = cytotoxicity
CC/C=C\CCCCCCCCCCOC(C)=O	5.11%
CC(C)C(C)C	2.75%
O=C(O)Cc1ccccc1Oc1ccc(Cl)cc1Cl	-5.56% [at 35.3 µM]
C=CCN1CCc2nc(N)sc2CC1	-11.7% [at 35.3 µM]
CNC(C)=O	19.9%
CCCc1ncc(C(=O)O)s1	-4.02% [at 35.3 µM]
O=C(CCBr)N1CCN(C(=O)CCBr)CC1	-5.39% [at 35.3 µM]
C=CCOC(=O)CCCCCCCC	-1.15%
CCCCN(CCCC)CCCCCCN(CCCC)CCCC	-3.27%
c1cc2ccc3ccc4ccc5cccc6c(c1)c2c3c4c56	8.19% [at 2.72 µM]
N=C(N)N1CCc2ccccc2C1	-4.14% [at 6.97 µM]
COC(C)(C)CC(C)=O	-4.25%
Cc1ccc2cccnc2c1	0.895%
CC(C)(C)C(=O)CC(=O)C(C)(C)C	5.55%
O=C(O)CCC(=O)Nc1ccc(S(=O)(=O)Nc2nccs2)cc1	0.0774% [at 35.3 µM]
CC1(C)C(=O)C(C)(C)C1=O	3.11%
CC(=O)c1ccc2ccc3ccccc3c2c1	-11.8%
CNCCc1ccccn1	1.42% [at 35.3 µM]
Cc1ccc(NC(N)=O)cc1	3.96%
CCCc1ccc(O)c(OC)c1	6.47%

Source: PubChem BioAssay (Tox21)
